Results filed as inconclusive are left out. Active and inactive are the calls of the source. Calls come from the whole dose curve; as a rule, active = well fitted inhibition curve with a large enough effect; inconclusive = small, poorly fitted or top-dose-only effect, or effect the other way; inactive = flat fitted curve, though single readings scatter.
biological target: Ubiquitin carboxyl-terminal hydrolase 2 (Homo sapiens) (UniProt O75604); experiment: Ub-rhodamine 110 based assay for inhibitors Ubiquitin-specific Protease USP2a; conditions: USP2a Ub-rhodamine110 cleavage, fluorescence; series mostly up to 38.3 µM; note: nearly all actives have a fitted effect of over 50% in size
Procedure, shortened: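 Kinetic fluorescence (485/531 nm) read each minute over 7 min after adding Ub-Rhod110 (150 nM final) to USP2a (5 nM final). The enzyme had 30 min RT exposure to compounds beforehand in Tris pH 8.0 buffer with CaCl2, CHAPS and beta-ME.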
Potency is the fitted concentration of half-maximal effect.

Sequence of Ubiquitin carboxyl-terminal hydrolase 2 (Homo sapiens) (O75604 whole entry, looked up): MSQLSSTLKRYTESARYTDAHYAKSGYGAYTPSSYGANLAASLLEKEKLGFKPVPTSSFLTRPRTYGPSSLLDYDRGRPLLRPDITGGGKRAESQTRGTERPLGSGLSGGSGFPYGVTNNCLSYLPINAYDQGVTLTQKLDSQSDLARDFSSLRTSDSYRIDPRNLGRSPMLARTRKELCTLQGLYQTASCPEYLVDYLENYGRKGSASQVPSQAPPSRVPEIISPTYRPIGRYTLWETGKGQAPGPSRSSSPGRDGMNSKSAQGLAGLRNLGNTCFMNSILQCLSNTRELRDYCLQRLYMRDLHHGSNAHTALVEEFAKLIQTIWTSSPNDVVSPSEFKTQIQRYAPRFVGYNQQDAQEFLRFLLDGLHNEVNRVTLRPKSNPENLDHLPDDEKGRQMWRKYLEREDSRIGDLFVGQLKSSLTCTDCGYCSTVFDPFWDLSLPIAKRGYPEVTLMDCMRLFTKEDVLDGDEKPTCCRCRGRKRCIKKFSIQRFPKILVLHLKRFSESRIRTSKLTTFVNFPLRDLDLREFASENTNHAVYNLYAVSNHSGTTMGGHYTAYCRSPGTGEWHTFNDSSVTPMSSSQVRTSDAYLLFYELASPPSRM

Potency, inactive:
Cc1c(C(=O)Nc2ccc3c4c(cccc24)CC3)cccc1[N+](=O)[O-], COc1cc(NC(=O)COC(=O)CSc2ccccc2F)c(C)cc1[N+](=O)[O-], OCCN(Cc1ccccc1)c1ncnc2sccc12, COc1ccccc1C1NC(c2ccccc2OC)C(C)C(=O)C1C (centres undefined), CC(=O)Nc1ccc(NC(=O)C2CCCN(S(=O)(=O)c3ccc(Cl)cc3)C2)cc1 (centres undefined), Cc1ccc(CN2C(=O)N/C(=C\c3cccn3-c3cccc(C(=O)O)c3)C2=O)cc1, COc1ccc(/C=C(\NC(=O)c2ccc(OC)c(OC)c2)C(=O)N2CCN(C)CC2)cc1, COc1ccc(S(=O)(=O)N2CCCC2C(=O)NCc2cccs2)cc1 (centres undefined), C=C(C)COc1ccc(-c2[nH]ncc2Oc2ccccc2OCC)c(O)c1, Cc1c(N=C/C=C2\N(C)c3ccccc3C2(C)C)c(=O)n(-c2ccccc2)n1C, COc1ccc(CC(=O)c2ccccc2C(=O)O)cc1, C#CCOCCOCCOCCNc1nc(N2CCN(C(=O)CCCCCCCCCCNC(=O)[C@H]([C@@H](C)CC)n3cc(CCCCCN)nn3)CC2)nc(N2CCN(C(=O)CCCCCCCCCCNC(=O)[C@H](CCCCN)n3cc(CCCC(=O)O)nn3)CC2)n1, O=C(C[n+]1cccc(C(=O)N/N=C/c2ccc(Br)cc2)c1)c1ccccc1, CCCSCCCNC(=O)CC1Oc2ccccc2NC1=O (centres undefined), CCOc1ccccc1N(CC(=O)NC(C)(C)C)C(=O)c1ccc(CN2CCOCC2)o1, COc1ccc(CCNC(=O)Cc2cc(=O)[nH]c(=O)[nH]2)cc1OC, Cc1ccc(NC(=O)c2onc(C)c2Cl)cc1, O=C(O)CC(C(=O)O)N1C(=O)/C(=C/C=C/c2ccco2)SC1=S (centres undefined), O=S(=O)(c1ccccc1)N(CC1CO1)c1cc(Cl)ccc1Cl (centres undefined), O=c1oc2c(CN3CCCCC3)c(O)ccc2c2c1CCCCC2, COCCCNC(=O)C1CCN(c2nc(C)cc(C)n2)CC1, COc1ccc(-c2nnn(CC(=O)N3CCOCC3)n2)cc1, O=C(Nc1cnn(Cc2ccccc2)c1)c1nc2ncccn2n1, CC(=O)c1ccc(NC(=O)CC(NCCC2=CCCCC2)C(=O)O)cc1 (centres undefined), Cc1cc2c(c(=O)n1CC1CCCO1)C(c1ccco1)C(C#N)=C(N)O2 (centres undefined), CCOC(=O)c1c(C)n(-c2ccc(C)cc2)c2ccc(OCC(O)CN3CCN(C)CC3)cc12 (centres undefined), CCOC(=O)c1c(C)[nH]c(C(=O)COC(=O)CSC)c1C, CCOC(=O)c1c(C)c(C(=O)O)n(C)c1C, C=CC[C@H](CC(=O)N(CCO)Cc1ccccc1)C(=O)N[C@H](C)COC(=O)[C@@H](CC=C)CC(=O)OC(C)(C)C, O=C(Nc1cccc(C(F)(F)F)c1)/C(=C\c1ccco1)NC(=O)c1cccs1

Potency, active:
CCOc1ccc(C=NNc2ccc(S(=O)(=O)Nc3ccccc3C(=O)O)cc2[N+](=O)[O-])cc1 2.82 µM, C#CCOCCOCCOCCNc1nc(N2CCN(C(=O)CCCCCCCCCCNC(=O)[C@H]([C@@H](C)CC)n3cc(CCCCCN)nn3)CC2)nc(N2CCN(C(=O)CCCCCCCCCCNC(=O)[C@H]([C@@H](C)CC)n3cc(CCCCN=C(N)N)nn3)CC2)n1 12.6 µM, Cc1cc(-c2nnc3n2N=C(c2ccc(-c4ccccc4)cc2)CS3)n[nH]1 11.2 µM, CC1(C)Cc2c(C#N)c(N3CCN(C(=O)c4ccco4)CC3)nc(-c3ccco3)c2CS1 8.91 µM, CCn1c(=O)c(C(=O)Nc2ccccc2S(N)(=O)=O)c(O)c2ccccc21 5.62 µM, N=C1/C(=C\c2ccc(-c3cccc(Cl)c3)o2)C(=O)N=C2SC=C(c3ccccc3)N12 11.2 µM, O=C(COC(=O)c1ccc(NS(=O)(=O)c2cccs2)cc1)Nc1nc2c(F)c(F)c(F)cc2s1 3.55 µM, CCOc1ccc(NC(=O)c2ccc(NC(=O)COC(=O)c3ccc(NC(=O)CC#N)cc3)cc2)cc1 3.98 µM, O=C(NCCc1ccccc1)c1ccc2nc(-c3ccco3)c(-c3ccco3)nc2c1 5.01 µM
